Assay results: the supplement of paper PMC8728848
Many of the other results were omitted from the sample, so the strongest signals are more common in it than they were.

What was measured:
Experiment in all cases: glycan array binding signal (z-score within array); higher = stronger binding
Details in all cases: glycan notation: IUPAC condensed, linker removed
[1] = target: GlcNAc(b1-3)Gal(b1-4)GlcNAc(b1-3)Gal(b1-4)GlcNAc(b1-3)Gal(b1-4)GlcNAc(b1-2)Man(a1-3)[GlcNAc(b1-3)Gal(b1-4)GlcNAc(b1-3)Gal(b1-4)GlcNAc(b1-3)Gal(b1-4)GlcNAc(b1-2)Man(a1-6)]Man(b1-4)GlcNAc(b1-4)[Fuc(a1-6)]GlcNAc
Procedure, shortened: (§1)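 Arrays were curated from the Consortium for Functional Glycomics database, 3228 in total, and kept only where the protein sequence was available. Binding is expressed as a within-array Z-score. This score was averaged across arrays of the same protein sequence at different concentrations or buffers and across linkers, and negative values can be read as non-binding.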

[2] = target: GlcNAc(b1-3)Gal(b1-4)GlcNAc(b1-3)Gal(b1-4)GlcNAc(b1-3)Gal(b1-4)GlcNAc(b1-2)[GlcNAc(b1-3)Gal(b1-4)GlcNAc(b1-3)Gal(b1-4)GlcNAc(b1-3)Gal(b1-4)GlcNAc(b1-6)]Man(a1-6)[GlcNAc(b1-3)Gal(b1-4)GlcNAc(b1-3)Gal(b1-4)GlcNAc(b1-3)Gal(b1-4)GlcNAc(b1-2)Man(a1-3)]Man(b1-4)GlcNAc(b1-4)[Fuc(a1-6)]GlcNAc
Procedure, shortened: as §1

GlcNAc(b1-4)GlcNAc = target: GlcNAc(b1-4)GlcNAc
Procedure, shortened: as §1

[3] = target: GlcNAc(b1-4)[GlcNAc(b1-6)]GalNAc
Procedure, shortened: as §1

[4] = target: GlcNAc(b1-6)Gal(b1-4)GlcNAc
Procedure, shortened: as §1

[5] = target: Man(a1-2)Man(a1-2)Man(a1-6)[Man(a1-3)]Man
Procedure, shortened: as §1

[6] = target: Man(a1-3)[Man(a1-6)]Man(b1-4)GlcNAc(b1-4)GlcNAc
Procedure, shortened: as §1

Man(b1-4)GlcNAc = target: Man(b1-4)GlcNAc
Procedure, shortened: as §1

Neu5Ac(a2-3)Gal = target: Neu5Ac(a2-3)Gal
Procedure, shortened: as §1

[7] = target: Neu5Ac(a2-3)Gal(b1-3)GalNAc6S
Procedure, shortened: as §1

[8] = target: Neu5Ac(a2-3)Gal(b1-3)GlcNAc(b1-3)Gal(b1-4)GlcNAc
Procedure, shortened: as §1

[9] = target: Neu5Ac(a2-3)Gal(b1-4)GlcNAc(b1-2)Man(a1-3)[Neu5Ac(a2-6)Gal(b1-4)GlcNAc(b1-2)Man(a1-6)]Man(b1-4)GlcNAc(b1-4)GlcNAc
Procedure, shortened: as §1

[10] = target: Neu5Ac(a2-3)Gal(b1-4)GlcNAc(b1-3)Gal(b1-4)GlcNAc(b1-2)Man(a1-3)[Neu5Ac(a2-3)Gal(b1-4)GlcNAc(b1-3)Gal(b1-4)GlcNAc(b1-2)Man(a1-6)]Man(b1-4)GlcNAc(b1-4)GlcNAc
Procedure, shortened: as §1

[11] = target: Neu5Ac(a2-3)Gal(b1-4)[Fuc(a1-3)]GlcNAc(b1-2)Man
Procedure, shortened: as §1

Neu5Ac(a2-8)Neu5Ac = target: Neu5Ac(a2-8)Neu5Ac
Procedure, shortened: as §1

[12] = target: Neu5Ac(a2-8)Neu5Ac(a2-8)Neu5Ac
Procedure, shortened: as §1

[13] = target: Neu5Gc(a2-3)Gal(b1-4)GlcNAc
Procedure, shortened: as §1

B1: Epf (Streptococcus pyogenes) (protein)
chain: GDHGPEFNGVMVVKAAEAEELPDDLMNFKGTWEVSADGSSGRFFSKGATDSYVFHLIPAKDVKKPGWREHNEVKDSYIKIDKQSIAARYKTSTTAPYSVAFKVNTKSLIKDHDYKITFEQGQIASGITVDYRIGSAFNKTTDDSFKISDESKYASNVKIEGEEQGFKQREQGDKTISFRTLKEGPMSLVLLSKVEKKPQGDLDVEFKNLKIIDVTNPSQLDKGVAYVGNKNVQLTLKSDDGRTNFEGDEISLFNSRGELLQTVTVTKDQQNPISITLSEDQAKSLKNKEKLKVSIKQKQSKKTSKDFFFEVGIDPKVEAKQKEKLLELDKVKKQIEDSINGDAWLPEKPVDLQGDHGLSAWSHPQFEK
glycan array binding signal (z-score) [1]: 2.18
glycan array binding signal (z-score) [2]: 2.85
glycan array binding signal (z-score) (GlcNAc(b1-4)GlcNAc): -1.32
glycan array binding signal (z-score) [3]: 3.11
glycan array binding signal (z-score) [4]: -0.433
glycan array binding signal (z-score) [5]: 1.01
glycan array binding signal (z-score) [6]: 0.659
glycan array binding signal (z-score) (Man(b1-4)GlcNAc): -0.471
glycan array binding signal (z-score) (Neu5Ac(a2-3)Gal): -0.169
glycan array binding signal (z-score) [7]: 1.65
glycan array binding signal (z-score) [8]: -1.25
glycan array binding signal (z-score) [9]: -0.643
glycan array binding signal (z-score) [10]: 1.33
glycan array binding signal (z-score) [11]: -1.48
glycan array binding signal (z-score) (Neu5Ac(a2-8)Neu5Ac): 0.246
glycan array binding signal (z-score) [12]: -0.377
glycan array binding signal (z-score) [13]: 0.422
